Test results published in PubChem BioAssay (Tox21).
Unmarked numbers belong to inactive results. Results filed as inconclusive are left out. A call without a number means that no potency is given here. Calls of active or inactive are those of the source. Unless noted, the call rests on the fitted dose curve; in most records, active means well fitted curve in the direction sought with a large enough effect in the repeat runs; inconclusive means weak or mixed curves; inactive means flat fitted curve, though single readings scatter.

What was measured:
[1] = qHTS assay to test for compound auto fluorescence at 535 nm (green) in HEK293 cells (AID 720680)
[2] = qHTS assay to test for compound auto fluorescence at 460 nm (blue) in HEK293 cell free culture (AID 720681)
How it was run: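 Test compounds were pinned into cell-free culture medium (DMEM with 10% FBS) and fluorescence was read directly at Ex/Em 405/460 nm. Signals were expressed as fluorescence equivalents of triamterene, with DMSO vehicle as control.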

[3] = qHTS assay to test for compound auto fluorescence at 535 nm (green) in HEK293 cell free culture (AID 720682)
How it was run: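 Cell-free medium (DMEM, 10% FBS) receives compound or DMSO by pintool. Plate read directly at Ex 485/Em 535 nm. Signal converted to fluorescein equivalency.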

[4] = qHTS assay to test for compound auto fluorescence at 590 nm (red) in HEK293 cell free culture (AID 720683)
How it was run: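 Tox21 10K library compounds were pinned into cell-free DMEM with 10% FBS and fluorescence was read at excitation 540 nm. Activity is expressed as Rose Bengal sodium equivalency.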

[5] = qHTS assay to test for compound auto fluorescence at 590 nm (red) in HepG2 cell free culture (AID 720684)
How it was run: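 Red fluorescence (540 nm excitation, 590 nm emission) was measured after compound transfer into cell-free MEM supplemented with 10% FBS. Values are equivalencies against Rose Bengal sodium.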

[6] = qHTS assay to test for compound auto fluorescence at 460 nm (blue) in HepG2 cell free culture (AID 720685)
How it was run: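 Compound (23 nL) or DMSO pinned into cell-free MEM with 10% FBS; blue fluorescence read at 405/460 nm excitation/emission, expressed as auto-fluorescence equivalency to triamterene.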

[7] = qHTS assay to test for compound auto fluorescence at 535 nm (green) in HepG2 cell free culture (AID 720686)
[8] = qHTS assay to test for compound auto fluorescence at 460 nm (blue) in HepG2 cells (AID 720687)
How it was run: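 Cells (2,000/well in MEM with 10% FBS) attached overnight at 37 C, then were exposed to compound or DMSO for 1 hr at 37 C, 5% CO2. Fluorescence read at Ex/Em 405/460 nm, expressed as triamterene-equivalent signal.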

[9] = biological target: Glucocorticoid receptor (Homo sapiens) (UniProt P04150); test: qHTS assay to identify small molecule agonists of the glucocorticoid receptor (GR) signaling pathway (AID 720691; active means well fitted activation curve with a large enough effect in the signal ratio in the repeat runs, not every such curve was filed as active; the % refers to the signal ratio; further: potency means the concentration at half of the fitted maximal effect)
How it was run: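 GR-bla HeLa cells carrying a GRE-driven beta-lactamase reporter, exposed to compounds for 18 h at 37 C. Reporter activation read as fluorescence after 2 h with LiveBLAzer B/G FRET substrate at room temperature.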

[10] = biological target: Glucocorticoid receptor (Homo sapiens) (UniProt P04150); test: qHTS assay to identify small molecule antagonists of the glucocorticoid receptor (GR) signaling pathway (AID 720692; active means well fitted inhibition curve with a large enough effect in the signal ratio in the repeat runs, not every such curve was filed as active; the % refers to the signal ratio; further: potency means the concentration at half of the fitted maximal effect)
How it was run: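 GR-bla HeLa cells carrying a GRE-driven beta-lactamase reporter received compound after 4 h plating, then dexamethasone (5 nM final). After 18 h at 37C, the FRET substrate was loaded for 2 h at room temperature and fluorescence read.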

Chain of Glucocorticoid receptor (Homo sapiens) (P04150 whole entry, looked up): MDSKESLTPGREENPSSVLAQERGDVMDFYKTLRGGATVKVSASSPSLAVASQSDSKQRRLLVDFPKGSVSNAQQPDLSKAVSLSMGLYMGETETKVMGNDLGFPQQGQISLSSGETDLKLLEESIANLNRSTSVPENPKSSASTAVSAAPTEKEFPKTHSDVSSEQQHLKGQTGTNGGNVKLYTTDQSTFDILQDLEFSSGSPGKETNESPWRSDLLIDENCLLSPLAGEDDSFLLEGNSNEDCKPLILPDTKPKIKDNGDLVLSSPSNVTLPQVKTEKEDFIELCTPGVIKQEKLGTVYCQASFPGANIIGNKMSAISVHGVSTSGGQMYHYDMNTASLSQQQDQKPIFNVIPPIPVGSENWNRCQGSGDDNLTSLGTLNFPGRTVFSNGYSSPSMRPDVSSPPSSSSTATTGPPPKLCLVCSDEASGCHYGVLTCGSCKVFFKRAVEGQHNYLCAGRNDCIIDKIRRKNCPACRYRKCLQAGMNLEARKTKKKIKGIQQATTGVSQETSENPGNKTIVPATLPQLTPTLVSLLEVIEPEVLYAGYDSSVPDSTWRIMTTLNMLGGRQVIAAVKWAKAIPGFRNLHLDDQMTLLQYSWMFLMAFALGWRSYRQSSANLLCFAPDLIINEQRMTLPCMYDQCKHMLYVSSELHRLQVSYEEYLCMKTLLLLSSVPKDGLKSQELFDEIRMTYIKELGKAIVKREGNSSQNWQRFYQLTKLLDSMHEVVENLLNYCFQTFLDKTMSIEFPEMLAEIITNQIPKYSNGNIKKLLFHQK

Row | Compound | outcome [1] | outcome [2] | outcome [3] | outcome [4] | outcome [5] | outcome [6] | outcome [7] | outcome [8] | Potency [9] | Potency [10] | fluorescence, % of fluorescein [1] | fluorescence, % of fluorescent control [2] | activity change [3] | fluorescence, % of fluorescent control [4] | fluorescence, % of Rose Bengal [5] | fluorescence, % of fluorescent control [6] | fluorescence, % of fluorescein control [7] | fluorescence, % of fluorescent control [8]
1 | CCCCOC(=O)CCC(C)=O | inactive | inactive | inactive | inactive | inactive | inactive | inactive | inactive | inactive | inactive | – | – | – | – | – | – | – | –
2 | Cc1ccc(C(=O)c2ccccc2)cc1 | inactive | inactive | inactive | inactive | inactive | inactive | inactive | inactive | inactive | inactive | – | – | – | – | – | – | – | –
3 | CC(=O)C1CCCCC1=O (centres undefined) | inactive | inactive | inactive | inactive | inactive | inactive | inactive | inactive | inactive | inactive | – | – | – | – | – | – | – | –
4 | C=CC(C)(CCC=C(C)C)OC(=O)CC (centres undefined) | inactive | inactive | inactive | inactive | inactive | inactive | inactive | inactive | inactive | inactive | – | – | – | – | – | – | – | –
5 | O=[N+]([O-])c1ccc(/C=N\O)o1 | inactive | inactive | inactive | inactive | inactive | inactive | inactive | inactive | inactive | inactive | – | – | – | – | – | – | – | –
6 | CCOc1ccccc1OCC | inactive | inactive | inactive | inactive | inactive | inactive | inactive | inactive | inactive | inactive | – | – | – | – | – | – | – | –
7 | CC(=O)Nc1ccc(OCC(O)CNC(C)C)cc1 (centres undefined) | inactive | inactive | inactive | inactive | inactive | inactive | inactive | inactive | inactive | inactive | – | – | – | – | – | – | – | –
8 | NC(N)=NCCN1CCCCCCC1 | – | – | – | – | – | – | – | – | inactive | inactive | -0.017% [at 18.6 µM] | -0.0671% [at 18.6 µM] | 0.0837% [at 18.6 µM] | -0.0086% [at 18.6 µM] | -0.0563% [at 18.6 µM] | 0.0071% [at 18.6 µM] | 0.0218% [at 18.6 µM] | -0.0842% [at 18.6 µM]
9 | Cc1cccc(C)c1NC(=O)CC12CCCN1CCC2 | inactive | inactive | inactive | inactive | inactive | inactive | inactive | – | inactive | inactive | – | – | – | – | – | – | – | –
10 | Cc1ccc(C(=O)Nc2ccc(S(=O)(=O)O)c3cc(S(=O)(=O)O)cc(S(=O)(=O)O)c23)cc1NC(=O)c1cccc(NC(=O)Nc2cccc(C(=O)Nc3cc(C(=O)Nc4ccc(S(=O)(=O)O)c5cc(S(=O)(=O)O)cc(S(=O)(=O)O)c45)ccc3C)c2)c1 | inactive | inactive | inactive | inactive | inactive | inactive | inactive | – | inactive | inactive | – | – | – | – | – | – | – | –
11 | CCOc1ccc2nc(S(N)(=O)=O)sc2c1 | inactive | inactive | inactive | inactive | inactive | inactive | inactive | inactive | – | inactive | – | – | – | – | – | – | – | –
12 | O=C(O)c1cc(C(=O)O)cc(C(=O)O)c1 | inactive | inactive | inactive | inactive | inactive | inactive | inactive | – | inactive | inactive | – | – | – | – | – | – | – | –
13 | CC(CO)(CO)[N+](=O)[O-] | inactive | inactive | inactive | inactive | inactive | inactive | inactive | – | inactive | – | – | – | – | – | – | – | – | –
14 | N[C@@H](CCC(=O)O)C(=O)O | inactive | inactive | inactive | inactive | inactive | inactive | inactive | inactive | inactive | inactive | – | – | – | – | – | – | – | –
15 | CCN(C=O)CC | inactive | inactive | inactive | inactive | inactive | inactive | inactive | inactive | inactive | inactive | – | – | – | – | – | – | – | –
16 | CC(=O)O[C@@]12CO[C@@H]1C[C@H](O)[C@@]1(C)C(=O)[C@H](O)C3=C(C)[C@@H](OC(=O)[C@H](O)[C@@H](NC(=O)OC(C)(C)C)c4ccccc4)C[C@@](O)([C@@H](OC(=O)c4ccccc4)[C@H]21)C3(C)C | inactive | inactive | inactive | inactive | inactive | inactive | inactive | inactive | inactive | 10.7 µM (active) | – | – | – | – | – | – | – | –
17 | O=C(O)CNC(=O)c1ccccc1 | inactive | inactive | inactive | inactive | inactive | inactive | inactive | – | inactive | – | – | – | – | – | – | – | – | –
18 | C=C(C)C(=O)OCC1CCCO1 (centres undefined) | inactive | inactive | inactive | inactive | inactive | inactive | inactive | inactive | inactive | inactive | – | – | – | – | – | – | – | –
19 | N[C@H](C(=O)O)[C@@H](O)c1ccc(O)c(O)c1 | inactive | inactive | inactive | inactive | inactive | inactive | inactive | – | inactive | inactive | – | – | – | – | – | – | – | –
20 | CCCCCCCCCCCCSC | inactive | inactive | inactive | inactive | inactive | inactive | inactive | inactive | inactive | inactive | – | – | – | – | – | – | – | –
21 | CCOC(=O)OC(C)OC1=C(C(=O)Nc2ccccn2)N(C)S(=O)(=O)c2ccccc21 (centres undefined) | inactive | inactive | inactive | inactive | inactive | inactive | inactive | – | 5.35 µM (active) | – | – | – | – | – | – | – | – | –
